Assay results taken from the supplement of paper PMC11732987, “Enantioselective OTUD7B fragment discovery through chemoproteomics screening and high-throughput optimisation” (Communications Chemistry, 2025).

Experiments:
Assay in all cases: log2 ratio of Biotin-Ahx-Ub-VS probe labelling (fragment/DMSO); higher = less target engagement (more negative = stronger competition), active = hit call of the paper (q ≤ 0.05, log2 ratio ≤ -1)
Details in all cases: compound concentration: 200 uM; treatment time: 3 h
[1] = biological target: T1, OTUD6B (UniProt Q8N6M0)
T1 sequence (whole entry): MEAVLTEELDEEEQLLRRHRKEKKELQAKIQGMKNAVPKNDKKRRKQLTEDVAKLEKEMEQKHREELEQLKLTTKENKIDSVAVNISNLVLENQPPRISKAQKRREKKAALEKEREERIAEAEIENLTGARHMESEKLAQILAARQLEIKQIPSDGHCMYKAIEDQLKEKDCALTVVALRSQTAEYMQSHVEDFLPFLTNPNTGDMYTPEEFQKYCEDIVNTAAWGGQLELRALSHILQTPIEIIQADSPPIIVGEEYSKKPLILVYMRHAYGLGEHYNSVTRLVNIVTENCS
Outline: (§1)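 Fragment (200 µM) or vehicle was incubated for 3 h with triplicate HEK293T lysate samples of 495 µg, which were then treated with Biotin-Ahx-Ub-VS at 0.5 µM final for 1 h. Labelled DUBs were enriched on NeutrAvidin, digested with LysC and trypsin, and analysed by diaPASEF LC-MS/MS. Values are average log2 fragment/vehicle ratios from an unpaired t-test on global-median-normalised Spectronaut label-free quantities, using proteins with ≥2 unique peptides.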

[2] = biological target: T2, OTUD7B (UniProt Q6GQQ9)
T2 sequence (whole entry): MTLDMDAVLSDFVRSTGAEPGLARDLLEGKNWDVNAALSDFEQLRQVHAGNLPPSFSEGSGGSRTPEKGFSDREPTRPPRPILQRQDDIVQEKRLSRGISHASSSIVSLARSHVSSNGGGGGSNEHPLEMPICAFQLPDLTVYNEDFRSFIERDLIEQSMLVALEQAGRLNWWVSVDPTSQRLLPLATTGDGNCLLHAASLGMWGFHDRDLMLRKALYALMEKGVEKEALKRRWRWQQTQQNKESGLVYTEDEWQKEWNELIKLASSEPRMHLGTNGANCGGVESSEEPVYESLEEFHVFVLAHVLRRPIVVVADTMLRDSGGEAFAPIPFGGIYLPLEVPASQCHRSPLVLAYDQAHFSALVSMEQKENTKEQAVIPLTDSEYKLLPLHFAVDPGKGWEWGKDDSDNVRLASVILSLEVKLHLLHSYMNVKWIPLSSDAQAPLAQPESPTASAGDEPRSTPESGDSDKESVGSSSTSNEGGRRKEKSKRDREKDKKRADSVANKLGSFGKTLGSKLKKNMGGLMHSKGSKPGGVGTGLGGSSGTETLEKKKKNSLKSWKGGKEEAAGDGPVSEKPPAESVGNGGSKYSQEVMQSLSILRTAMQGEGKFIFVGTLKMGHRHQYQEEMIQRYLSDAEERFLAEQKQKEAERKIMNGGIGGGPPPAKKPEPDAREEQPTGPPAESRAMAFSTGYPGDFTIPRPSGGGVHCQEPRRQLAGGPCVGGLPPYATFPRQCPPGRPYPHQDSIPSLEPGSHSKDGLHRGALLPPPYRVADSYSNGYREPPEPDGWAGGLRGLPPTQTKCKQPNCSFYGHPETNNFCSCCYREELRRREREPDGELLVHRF
Outline: as §1

[3] = biological target: PRPF8 (UniProt Q6P2Q9)
Outline: as §1

[4] = biological target: T3, PSMD7 (UniProt P51665)
T3 sequence (whole entry): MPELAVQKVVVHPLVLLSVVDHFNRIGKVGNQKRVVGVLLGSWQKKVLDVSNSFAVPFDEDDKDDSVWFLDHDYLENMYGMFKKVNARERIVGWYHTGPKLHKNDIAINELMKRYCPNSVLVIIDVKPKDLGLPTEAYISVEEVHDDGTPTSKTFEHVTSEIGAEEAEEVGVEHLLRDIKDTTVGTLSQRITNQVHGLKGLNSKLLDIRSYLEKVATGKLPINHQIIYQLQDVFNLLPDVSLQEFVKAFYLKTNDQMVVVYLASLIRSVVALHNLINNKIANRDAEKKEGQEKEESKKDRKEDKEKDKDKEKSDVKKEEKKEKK
Outline: as §1

[5] = biological target: UCHL1 (UniProt P09936)
Chain of UCHL1 (P09936 whole entry, looked up): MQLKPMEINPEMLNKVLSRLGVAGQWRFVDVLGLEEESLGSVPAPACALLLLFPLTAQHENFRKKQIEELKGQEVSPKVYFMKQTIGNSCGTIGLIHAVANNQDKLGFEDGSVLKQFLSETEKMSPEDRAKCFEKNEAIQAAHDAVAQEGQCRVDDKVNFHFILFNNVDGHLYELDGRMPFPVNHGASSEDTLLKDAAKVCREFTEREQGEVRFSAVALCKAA
Outline: as §1

[6] = biological target: T4, UCHL3 (UniProt P15374)
T4 sequence (whole entry): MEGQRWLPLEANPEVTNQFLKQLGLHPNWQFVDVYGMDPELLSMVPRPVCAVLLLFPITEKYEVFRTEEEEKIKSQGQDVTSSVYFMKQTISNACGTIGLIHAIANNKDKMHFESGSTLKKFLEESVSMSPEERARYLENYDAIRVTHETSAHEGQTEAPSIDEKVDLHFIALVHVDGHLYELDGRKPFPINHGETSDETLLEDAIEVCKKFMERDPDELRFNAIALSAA
Outline: as §1

[7] = biological target: T5, UCHL5 (UniProt Q9Y5K5)
T5 sequence (whole entry): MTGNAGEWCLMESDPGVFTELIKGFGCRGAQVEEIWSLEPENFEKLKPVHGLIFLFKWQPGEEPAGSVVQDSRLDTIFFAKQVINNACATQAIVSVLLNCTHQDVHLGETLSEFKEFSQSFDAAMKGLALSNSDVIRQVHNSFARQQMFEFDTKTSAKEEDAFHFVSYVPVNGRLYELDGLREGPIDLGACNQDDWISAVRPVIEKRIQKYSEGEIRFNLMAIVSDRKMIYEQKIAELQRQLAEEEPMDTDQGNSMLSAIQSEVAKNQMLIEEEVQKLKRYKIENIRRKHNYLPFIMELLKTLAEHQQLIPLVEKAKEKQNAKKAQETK
Outline: as §1

[8] = biological target: USP10 (UniProt Q14694)
Chain of USP10 (Q14694 whole entry): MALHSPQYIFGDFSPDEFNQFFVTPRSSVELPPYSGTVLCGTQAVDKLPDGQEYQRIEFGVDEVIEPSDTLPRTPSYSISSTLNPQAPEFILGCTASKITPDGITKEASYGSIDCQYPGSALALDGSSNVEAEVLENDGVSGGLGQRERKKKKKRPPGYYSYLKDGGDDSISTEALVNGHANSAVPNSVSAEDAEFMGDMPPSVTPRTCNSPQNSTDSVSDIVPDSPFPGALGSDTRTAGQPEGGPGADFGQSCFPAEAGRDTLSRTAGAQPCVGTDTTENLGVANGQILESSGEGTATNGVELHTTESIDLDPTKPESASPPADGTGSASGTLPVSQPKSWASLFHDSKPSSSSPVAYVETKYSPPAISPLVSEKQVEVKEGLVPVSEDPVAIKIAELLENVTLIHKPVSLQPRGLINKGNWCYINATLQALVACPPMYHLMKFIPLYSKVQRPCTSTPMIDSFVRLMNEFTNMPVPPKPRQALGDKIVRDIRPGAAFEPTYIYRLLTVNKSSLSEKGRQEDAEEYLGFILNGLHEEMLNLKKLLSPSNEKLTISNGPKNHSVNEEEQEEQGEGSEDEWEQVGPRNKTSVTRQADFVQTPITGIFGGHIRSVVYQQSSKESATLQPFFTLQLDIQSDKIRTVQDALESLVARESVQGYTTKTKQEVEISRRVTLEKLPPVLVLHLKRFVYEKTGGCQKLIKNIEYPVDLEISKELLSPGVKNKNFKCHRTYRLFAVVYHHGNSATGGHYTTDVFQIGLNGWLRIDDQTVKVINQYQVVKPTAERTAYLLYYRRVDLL
Outline: as §1

[9] = biological target: T6, USP15 (UniProt Q9Y4E8)
T6 sequence (whole entry): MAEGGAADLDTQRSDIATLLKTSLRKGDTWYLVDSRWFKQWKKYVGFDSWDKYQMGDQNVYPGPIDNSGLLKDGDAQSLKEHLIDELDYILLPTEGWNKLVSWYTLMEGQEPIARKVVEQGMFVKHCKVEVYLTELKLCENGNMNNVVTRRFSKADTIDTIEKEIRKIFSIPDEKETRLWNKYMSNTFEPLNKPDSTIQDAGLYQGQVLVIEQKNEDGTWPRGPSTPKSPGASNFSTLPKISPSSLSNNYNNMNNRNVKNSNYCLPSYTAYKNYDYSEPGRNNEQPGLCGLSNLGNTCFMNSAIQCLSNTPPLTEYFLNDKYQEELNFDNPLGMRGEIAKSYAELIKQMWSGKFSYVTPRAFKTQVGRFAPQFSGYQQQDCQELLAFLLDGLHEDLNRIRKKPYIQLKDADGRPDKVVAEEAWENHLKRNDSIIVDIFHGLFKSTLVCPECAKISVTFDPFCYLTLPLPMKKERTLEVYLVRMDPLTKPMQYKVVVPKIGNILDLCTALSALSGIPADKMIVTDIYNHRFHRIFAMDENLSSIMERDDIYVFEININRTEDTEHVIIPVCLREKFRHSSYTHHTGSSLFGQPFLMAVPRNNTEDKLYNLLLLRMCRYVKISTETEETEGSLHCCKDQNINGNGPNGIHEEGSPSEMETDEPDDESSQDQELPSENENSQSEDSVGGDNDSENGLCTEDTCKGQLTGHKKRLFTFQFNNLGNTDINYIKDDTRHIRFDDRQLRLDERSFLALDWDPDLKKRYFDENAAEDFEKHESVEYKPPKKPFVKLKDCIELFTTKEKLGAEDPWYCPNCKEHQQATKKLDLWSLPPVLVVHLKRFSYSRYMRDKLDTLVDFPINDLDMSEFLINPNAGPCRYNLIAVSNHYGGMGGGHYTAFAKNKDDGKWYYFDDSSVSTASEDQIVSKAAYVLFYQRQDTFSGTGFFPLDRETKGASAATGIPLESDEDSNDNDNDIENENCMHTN
Outline: as §1

[10] = biological target: USP16 (UniProt Q9Y5T5)
Chain of USP16 (Q9Y5T5 whole entry, looked up): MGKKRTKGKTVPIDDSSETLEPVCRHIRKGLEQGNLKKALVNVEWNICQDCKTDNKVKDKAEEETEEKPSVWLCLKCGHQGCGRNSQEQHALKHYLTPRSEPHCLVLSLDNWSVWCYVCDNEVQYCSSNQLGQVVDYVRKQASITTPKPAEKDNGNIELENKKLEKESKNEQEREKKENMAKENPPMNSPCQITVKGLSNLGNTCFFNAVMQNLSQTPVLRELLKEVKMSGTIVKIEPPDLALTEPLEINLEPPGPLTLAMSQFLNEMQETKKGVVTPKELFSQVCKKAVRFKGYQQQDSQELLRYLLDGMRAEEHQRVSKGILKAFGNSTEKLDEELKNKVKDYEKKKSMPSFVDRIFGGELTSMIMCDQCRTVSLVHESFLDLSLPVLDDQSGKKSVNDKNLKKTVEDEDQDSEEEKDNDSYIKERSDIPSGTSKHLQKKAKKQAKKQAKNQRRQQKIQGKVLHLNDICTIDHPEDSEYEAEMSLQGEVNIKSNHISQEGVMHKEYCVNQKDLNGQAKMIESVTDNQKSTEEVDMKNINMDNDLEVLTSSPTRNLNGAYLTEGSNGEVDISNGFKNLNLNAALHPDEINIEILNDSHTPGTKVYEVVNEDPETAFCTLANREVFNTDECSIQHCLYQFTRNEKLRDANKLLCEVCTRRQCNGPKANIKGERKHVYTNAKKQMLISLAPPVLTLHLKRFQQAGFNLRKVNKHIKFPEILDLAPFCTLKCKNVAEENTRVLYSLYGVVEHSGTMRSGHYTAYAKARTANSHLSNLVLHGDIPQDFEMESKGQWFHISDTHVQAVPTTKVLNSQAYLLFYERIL
Outline: as §1

Measured: log2 ratio of Biotin-Ahx-Ub-VS probe labelling

Cc1cc(C(=O)NC2CCN(C(=O)CCl)CC2)no1
active: [5] -1.58
inactive: [1] -0.173 | [2] -0.263 | [3] -0.0374 | [4] -0.0768 | [6] 0.336 | [7] -0.135 | [8] -0.197 | [9] -0.252 | [10] 0.021
